# Experimental data as given in PubChem BioAssay (NCATS).
# Values without a mark were called inactive. Records with an inconclusive call do not appear. The source made the active and inactive calls. Unless noted, calls follow the shape of the dose curve; as a rule, active = well fitted curve in either direction with a large enough effect (not every such curve was filed as active); inconclusive = small, poorly fitted or top-dose-only effect, or another doubt; inactive = flat fitted curve, though single readings scatter.
# How the values were obtained:
# [1] = AP1 Signaling Pathway (AID 357); settings: ME-180 AP-1-bla reporter, EGF-induced, beta-lactamase ratio, 5 h; at 17.2 µM (top of the series) unless noted;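 also: ME-180 reporter cells stimulated with EGF at its EC50 level; % is scaled to controls: 0 for no effect and ±100 for the full control effect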
# Procedure, shortened: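 First, ME-180 AP-1-bla cells were cultured overnight at 37 °C in low-serum Opti-MEM. Next, titrated compounds with EC50 EGF were incubated 5 hours. Finally, CCF4 was added for 2.5 hours and the 460/530 nm ratio recorded.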
# [2] = NFAT Signaling Pathway (AID 444); settings: Jurkat NFAT-bla M1, carbachol, beta-lactamase ratio, 5 h; at 17.2 µM (top of the series) unless noted;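 also: carbachol stimulus at about its EC50 of 1 µM final; % is scaled to controls: 0 for no effect and ±100 for the full control effect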
# Procedure, shortened: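 Read-out: CCF4 FRET ratio (460 nm/530 nm) after 1 h RT dye loading, used for %activity and AC50 from titration series. Cells: Jurkat NFAT-β-lactamase/M1 line, treated with compound plus 1 uM carbachol for 5 h, 37 °C.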
# [3] = Stat Signaling Pathway (AID 446); settings: ME-180 (cervical carcinoma) SIE beta-lactamase reporter, IL-6 stimulated, 5 h; at 17.2 µM (top of the series) unless noted;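 also: ME-180 cervical cancer cells given 40 pM IL-6 alongside compound; SIE-controlled beta-lactamase reporter measured as 460/530 nm FRET emission ratio; % is scaled to controls: 0 for no effect and ±100 for the full control effect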
# Procedure, shortened: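 FRET read-out (405 nm excitation, 460/530 nm emission) of a beta-lactamase reporter under a STAT-inducible element in ME-180 cervical carcinoma cells. Cells with compound receive 40 pM IL-6 for 5 h. Values are normalised to AC90 stimulation and AC90 JAK-inhibitor controls.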
# [4] = target: Glucocorticoid receptor (Homo sapiens) (UniProt P04150); test: GR-GFP Redistribution (AID 450;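 active = compounds whose dose series gives a full or clear partial fitted curve of increased nuclear translocation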; also: potency is read from the fitted curve at half-maximal effect)
# Glucocorticoid receptor (Homo sapiens), sequence (P04150 whole entry, looked up): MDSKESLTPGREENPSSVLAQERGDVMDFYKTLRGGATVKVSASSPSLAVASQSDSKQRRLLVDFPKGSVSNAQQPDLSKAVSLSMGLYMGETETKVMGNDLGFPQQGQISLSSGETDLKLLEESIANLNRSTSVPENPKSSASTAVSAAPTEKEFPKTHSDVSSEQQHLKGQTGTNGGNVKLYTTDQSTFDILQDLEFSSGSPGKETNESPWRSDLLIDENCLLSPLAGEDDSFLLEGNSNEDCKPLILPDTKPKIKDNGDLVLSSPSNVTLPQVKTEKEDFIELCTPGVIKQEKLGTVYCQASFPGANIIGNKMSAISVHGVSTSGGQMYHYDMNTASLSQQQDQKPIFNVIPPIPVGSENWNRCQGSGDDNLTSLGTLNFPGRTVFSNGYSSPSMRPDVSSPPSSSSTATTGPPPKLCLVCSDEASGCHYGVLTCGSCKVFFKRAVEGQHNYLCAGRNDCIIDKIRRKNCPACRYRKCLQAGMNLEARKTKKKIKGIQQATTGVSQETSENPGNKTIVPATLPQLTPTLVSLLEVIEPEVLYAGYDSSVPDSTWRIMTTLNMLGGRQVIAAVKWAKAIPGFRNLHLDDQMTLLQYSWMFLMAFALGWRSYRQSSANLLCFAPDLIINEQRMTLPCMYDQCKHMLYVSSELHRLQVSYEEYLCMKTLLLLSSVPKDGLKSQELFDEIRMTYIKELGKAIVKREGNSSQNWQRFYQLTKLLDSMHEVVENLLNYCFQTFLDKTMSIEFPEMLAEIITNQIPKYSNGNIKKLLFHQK
Compound,"activity change, negative = inhibition [1] [%]","activity change, negative = inhibition [2]","activity, negative = inhibition [3] [%]",Potency [4] [µM]
N#CCCSCc1ccc(OCC(=O)O)cc1,2.01,-0.583%,0.185,> 20.6
Cc1cc(O)ccc1-c1cnc2ccccc2n1,5.77,-5.17%,21.5,> 20.6
Oc1ccc2ccccc2c1C=NC12CN3CCN(CN(C3)C1)C2,6.89,-22.1%,-13.6,> 20.6
O=C(O)CC1SC(=Nc2cccc(C(F)(F)F)c2)NC1=O (stereo not given),7.22,9.67%,-0.717,> 20.6
CCOc1ccc(/C(O)=C2/C(=O)C(=O)N(CCN(C)C)C2c2ccccc2)cc1Cl (stereo not given),8.45,1.62%,7.84,> 20.6
Cc1ccc(N2C(=O)CC(Cn3nc(C)cc3C)C2=O)cc1 (stereo not given),-1.66,6.84%,13.4,> 20.6
CCOc1nc(-c2ccncc2)nc2ccccc12,-12,2.73%,-6.2,> 20.6
Cn1c(OCc2cccnc2)nc2c1c(=O)n(Cc1ccccc1)c(=O)n2C,-12.1,-1.28%,4.58,> 20.6
CCOC(=O)C(OC(=O)c1sc(=S)n(C)c1C)C(C)=O (stereo not given),18,6.69%,9.46,> 20.6
COc1ccc(OC)c(C2=Nn3c(nnc3-c3ccco3)SC2)c1,-13.7,24.6%,-6.07,> 20.6
CCOC(=O)Oc1ccc2c(c1)C(C)=CC(C)(C)N2C(=O)OCC,4.5,-5.18%,4.48,> 20.6
COC(=O)c1ccccc1N1C(=O)[C@@H]2C(c3ccc(Br)cc3)=NO[C@@H]2C1=O,11.9,19.8%,7.92,> 20.6
CCOC(=O)CC(=O)CSc1nnc2sc3ccccc3n12,6.11,-0.0909%,7.94,> 20.6
O=C(CCC1CCCC1)N1CCC(N2CCN(c3ccccc3)CC2)CC1,-5.6,-29.5%,9.85,> 20.6
Cc1cc(NCC2CCCO2)n2c(nc3ccccc32)c1C#N (stereo not given),-1.4,-16.9%,-2.4,> 20.6
Cc1ccc(C(=O)C2C(c3cccs3)NC(=O)NC2(O)C(F)(F)F)cc1 (stereo not given),1.39,8.36%,0.646,> 20.6
CCSc1nc(O)c(C2OC(=O)c3c2ccc(OC)c3OC)c(=O)n1-c1ccccc1 (stereo not given),-10.9,4%,-4.52,> 20.6
COc1ccccc1N(O)C1CC(=O)N(c2ccc(F)cc2)C1=O (stereo not given),-0.204,-3.85%,1.38,> 20.6
Oc1ccccc1-c1nc(NCCN2CCOCC2)c2ccccc2n1,-13.2,25.8%,-12.5,> 20.6
O=C(OCCCN1CCCC1)C1(c2ccccc2)CCCC1,14.4,-82.8% (active),13.7,> 20.6
O=C1c2ccccc2C(=O)N1CCN1CCc2ccccc21,-29,1.23%,-3.43,> 20.6
CCCC1C(c2ccc(OC)cc2)C(C#N)(C#N)C2(C#N)CC1(N)NC2=O (stereo not given),7.74,-5.15%,-5.79,> 20.6
CC(C)OC(=O)CCNc1n[nH]c(=O)[nH]c1=O,5.78,0.573%,0.163,> 20.6
CCCCNC(=O)N1CCOCCOCCN(C(=O)NCCCC)CCOCCOCC1,3.89,5.69%,-1.16,> 20.6
COc1ccc(N2C(=O)CC(N(Cc3ccc(S(N)(=O)=O)cc3)C(C)=O)C2=O)cc1 (stereo not given),5.04,-2.46%,2.66,> 20.6
